93 molecules from PubChem BioAssay AID1851 (National Center for Advancing Translational Sciences (NCATS), 2009) can be followed below.

For orientation: AC50 means the concentration at which the activity in the assay is half-maximal.

“And” between values parts separate entries of the source, which are not always exact repeats. Identical values can stand only once. About 5,100 (32%) of roughly 16,000 compounds were called active. Inconclusive results (about 25%) are left out. Some of the results follow. Values without a mark were called inactive. Calls follow the shape of the dose curve; as a rule, active = well fitted curve in the direction sought with a large enough effect; inconclusive = small, poorly fitted or top-dose-only effect, or effect the other way; inactive = no such curve, though single readings can be large or run the other way.
% is scaled to controls: 0 for no effect and ±100 for the full control effect.

For the test, the target named is Cytochrome P450 3A4 (Homo sapiens) (UniProt P08684). As to the kind of experiment: Cytochrome panel assay with activity outcomes. The note with it: recombinant CYP, pro-luciferin dealkylation, luminescence, p450-cyp3a4; series mostly up to 57.1 µM.
Sequence of Cytochrome P450 3A4 (Homo sapiens) (P08684 whole entry, looked up): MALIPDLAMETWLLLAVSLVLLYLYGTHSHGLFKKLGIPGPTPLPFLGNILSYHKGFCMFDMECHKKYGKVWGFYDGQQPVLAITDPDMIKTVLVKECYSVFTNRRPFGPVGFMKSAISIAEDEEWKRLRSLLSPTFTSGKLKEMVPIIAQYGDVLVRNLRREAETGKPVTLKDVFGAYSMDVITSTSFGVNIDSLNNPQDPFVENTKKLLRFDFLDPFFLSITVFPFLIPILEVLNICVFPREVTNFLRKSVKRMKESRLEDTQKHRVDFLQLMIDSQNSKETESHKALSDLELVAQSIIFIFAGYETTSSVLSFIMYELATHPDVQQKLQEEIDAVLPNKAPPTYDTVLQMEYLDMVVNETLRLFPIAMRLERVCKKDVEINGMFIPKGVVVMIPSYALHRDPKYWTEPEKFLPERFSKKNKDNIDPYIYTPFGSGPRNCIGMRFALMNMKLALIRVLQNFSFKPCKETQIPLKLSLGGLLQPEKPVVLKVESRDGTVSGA
Turning to `O=C1c2ccccc2-c2n[nH]c3cccc1c23`, the AC50 is 3.98 µM (active).
As to `c1ccc(CCN2CCN=C2Cc2ccccc2)cc1`, the activity, negative = inhibition was 7.9% [at 11.4 µM].
`CC(C)(C(=O)c1cccnc1)c1cccnc1`: the AC50 was 1.26 µM (active).
Same read-out and setting: with `Cc1ccc2[nH]c3c(c2c1)CN(C(=O)CN1c2ccc(F)cc2CCC1C)CC3` (stereo not drawn) the figure was 8.91 µM (active).
Turning to `COc1ccc(Cn2c(SCc3ccccc3C)nc3cc(OC)c(OC)cc3c2=N)cc1`, the half-maximal activity concentration (AC50) is 8.91 µM (active).
On to `COc1cnc(-c2ccccn2)nc1Sc1c(Cl)cccc1Cl`, for which the AC50 entry was “inactive”.
Turning to `CCOC(=O)c1sc(C)c(C(=O)NCC(C)(C)CN(C)C)c1N`, the AC50 entry is “inactive”.
Regarding `CC(C)c1nnc(-c2ccc(Cl)cc2)c(N(C)C)n1`, the activity, negative = inhibition was -7.47% [at 2.29 µM].
For the molecule `Cc1ccc(S(=O)(=O)Nc2nc3ccccc3nc2N2CCc3ccccc3C2)cc1`, the AC50 is 2.82 µM (active).
Same read-out and setting: with `COCC(=O)N1CCC2(CC1)CN(Cc1cc(C(F)(F)F)cc(C(F)(F)F)c1)C2` the entry was “inactive”.
On to `Cn1c(CN2CCOCC2)nnc1SCc1ccccc1`, for which the AC50 is 10 µM (active).
Take `Cn1c(CN2CCCC2)nc2cc(NC(=O)C3CCCCC3)ccc21`: the AC50 entry was “inactive”.
Consider `NC(=O)C1(N2CCCCC2)CCN(C(=O)c2cccn3c(=O)c4cc(Cl)ccc4nc23)CC1`, for which the AC50 was 11.2 µM (active).
Take `O=C1C=C(NCC2CCCO2)C2(CCCCC2)O1` (stereo not drawn): the AC50 entry is “inactive”.
For `COc1ccc(-c2nc(NC(=O)c3ccccc3)sc2-c2ccc([N+](=O)[O-])cc2)cc1`, the activity, negative = inhibition was 12.5% [at 2.29 µM].
Consider `O=C(NN1C(=O)c2ccccc2C1=O)C1CCCCC1`, for which the AC50 result is “inactive”.
On the same count and under the same terms, with `Fc1ccc(C(OCCCc2cnc[nH]2)c2ccc(F)cc2)cc1` the figure was 0.794 µM (active).
On to `O=C(/C=C\c1ccc(O)c(O)c1)O[C@@H]1C[C@](O)(C(=O)O)C[C@@H](O)[C@@H]1O`, for which the activity, negative = inhibition was -6.55% [at 25.6 µM].
`Cc1nc(SCC(=O)c2cc3ccccc3oc2=O)c(C#N)c(C)c1C(=O)Nc1ccccc1`: the AC50 result was “inactive”.
As to `NC(=O)/C(=C\c1ccncc1)c1cccc2ccccc12`, the AC50 was 3.16 µM (active).
Turning to `CCn1c(COc2ccccc2)nnc1SCC(=O)Nc1cc(OC)ccc1OC`, the AC50 was 10 µM (active).
Consider `COc1ccc(C2CC(=O)c3cnc(Nc4cc(C)cc(C)c4)nc3C2)cc1` (stereo not drawn), for which the AC50 is 4.47 µM (active).
On to `C/C(CCC(=O)OC[C@@H]1O[C@H](C#Cc2ccccc2)C=C[C@@H]1Oc1ccc(C)cc1)=N/O[C@@H](C)c1cn([C@H](CO)Cc2ccccc2)nn1`, for which the AC50 is 3.98 µM (active) and 3.16 µM (active).
With `CCNC(=S)N1CCC(NC(=O)C2CCCCC2)CC1`, the AC50 was 14.1 µM (active).
Turning to `O=C(CCc1nc(-c2ccccc2)no1)NCCc1ccccc1`, the AC50 result was “inactive”.
On to `CCOC(=O)N/N=C1/C[C@@H](O)[C@@H](O)[C@@H]2[C@@H]3C(=O)N(c4cccc(Oc5ccccc5)c4)C(=O)[C@H]3CC[C@@H]12`, for which the activity, negative = inhibition is -28.7% [at 11.4 µM].
With `C=CC[C@@H]1C=C[C@H](ON=C(C)C)[C@H](CO)O1`, the activity, negative = inhibition was -13.4% [at 11.4 µM].
Regarding `O=C(Nc1cc(C(=O)Nc2ccc(S(=O)(=O)O)cc2S(=O)(=O)O)cc(C(=O)Nc2ccc(S(=O)(=O)O)cc2S(=O)(=O)O)c1)Nc1cc(C(=O)Nc2ccc(S(=O)(=O)O)cc2S(=O)(=O)O)cc(C(=O)Nc2ccc(S(=O)(=O)O)cc2S(=O)(=O)O)c1`, the AC50 entry is “inactive”.
With `COc1ccc(CNCCC(c2ccc(OC(C)C)cc2)C(C)C)cc1OC` (stereo not drawn), the AC50 was 1.41 µM (active).
Take `CC(=O)c1cc(NC(=O)c2ccccc2)c(=O)oc1/C=C/N(C)C`: the AC50 was 25.1 µM (active).
For the molecule `COC(=O)CNC(=O)CCCCC(=O)NCC(=O)OC`, the AC50 result is “inactive”.
`CCc1c(C)nc2ccc(Br)cc2c1Cl`: the AC50 entry was “inactive”.
In the case of `CCN1CCN(CCCNC(=O)c2cc3cc4ccc(OC)cc4nc3o2)CC1`, the AC50 result was “inactive”.
For the molecule `O=C(COc1ccc(/C=N/NC(=O)c2ccccc2)cc1)Nc1ccc([N+](=O)[O-])cc1`, the AC50 entry is “inactive”.
Regarding `COc1ccc(-c2cc(C3CCN(c4cc(Cl)nc(N)n4)CC3)[nH]n2)cc1`, the AC50 is 28.2 µM (active).
Same read-out and setting: with `CCCCOc1ccc(C(=O)N/C(=C\c2cccc([N+](=O)[O-])c2)C(=O)OCCC)cc1` the figure was 1 µM (active); with `CC(=O)N1c2ccc(S(=O)(=O)CCC(=O)O)cc2CC1C` (stereo not drawn), “inactive”.
Turning to `CCc1nc(SCC(=O)NCCc2ccccc2)c2oc3ccccc3c2n1`, the AC50 was 3.55 µM (active).
With `Cc1cc(NC(=O)C2CCCCC2)nc2c1c(=O)oc1ccccc12`, the activity, negative = inhibition is -4.81% [at 2.29 µM].
`COc1ccc(-c2cc(CNC(C)=O)on2)cc1`: the AC50 result is “inactive”.
Regarding `CN(Cc1ccco1)c1ncnc2ccc(-c3cccc(NS(C)(=O)=O)c3)cc12`, the AC50 was 5.01 µM (active).
Consider `Cc1cccc(-c2c3c(=O)n(C)c(=O)n(C)c3cn2C2CCCCC2)c1`, for which the AC50 was 7.94 µM (active).
With `NC/C=C\C(=O)O`, the AC50 result is “inactive”.
Regarding `Nc1nc(Sc2ccc([N+](=O)[O-])c3nonc23)c2[nH]cnc2n1`, the activity, negative = inhibition was -24.7% [at 11.4 µM].
On to `Cc1ccc(N2C(=O)C(Cl)=C(NCc3ccccc3)C2=O)c(C)c1`, for which the AC50 result is “inactive”.
Regarding `CN1CCN(CC(=O)N2c3ccccc3C(=O)Nc3cccnc32)CC1`, the AC50 result is “inactive”.
On to `O=C(O)/C=C\C(=O)Nc1cccc2c1-c1ccccc1C2=O`, for which the activity, negative = inhibition is -10.9% [at 11.4 µM].
`CC(C)=NOCc1ccc(-c2cc(-c3ccccc3)no2)cc1`: the activity, negative = inhibition is 5.94% [at 11.4 µM].
In the case of `COc1ccc(C(=O)NNC(=O)Cc2ccc(-c3ccccc3)cc2)cc1OC`, the AC50 was 6.31 µM (active).
Regarding `NCCS(=O)O`, the AC50 entry is “inactive”.
The same measure, in the same setting: with `CC(C)CN(CC(C)C)S(=O)(=O)N1CCC(C(=O)NCc2ccc(F)cc2)CC1` the figure was 15.8 µM (active); with `C=C(C)[C@@H]1CC=C(C(=O)O)CC1`, “inactive”.
Regarding `Cc1noc(N)c1C(=O)Nc1ccc(F)cc1`, the activity, negative = inhibition was 11.9% [at 2.29 µM].
For the molecule `Cc1ccc(C)c(S(=O)(=O)N2CCC(c3nc4c(nnn4Cc4ccc(F)cc4)c(=O)[nH]3)CC2)c1`, the half-maximal activity concentration (AC50) is 6.31 µM (active).
Consider `COc1cc(CNCc2ccccn2)ccc1OCc1ccc(Cl)cc1Cl`, for which the AC50 is 0.501 µM (active).
As to `CC1CCN(CCCCOc2ccccc2[N+](=O)[O-])CC1`, the activity, negative = inhibition was -4.5% [at 2.29 µM].
As to `Cc1cc(NC(=O)c2nn(C)c(C)c2[N+](=O)[O-])no1`, the AC50 entry is “inactive”.
With `COc1ccc(NC(=O)C2(c3ccc(NC(=O)c4ccc(C)cc4)cc3)CCCC2)cc1`, the AC50 entry was “inactive”.
As to `Cc1nc2nc(SCC(=O)NCc3ccco3)nn2c(C)c1Cc1c(F)cccc1Cl`, the AC50 is 10 µM (active).
Take `Cc1ccc2cc(CCNC(=O)c3ccc(Br)o3)c(=O)[nH]c2c1`: the AC50 was 14.1 µM (active).
As to `c1ccc(SCc2nc3ccccc3[nH]2)cc1`, the AC50 was 12.6 µM (active).
Consider `Cc1[nH]c2c(C)cccc2c1CCNC(=O)c1ccc2c(c1[N+](=O)[O-])C(=O)c1ccccc1C2=O`, for which the AC50 was 3.16 µM (active).
As to `O=C(O)CCCSc1nc2ccccc2s1`, the activity, negative = inhibition is -9.94% [at 11.4 µM].
Take `COc1cc(CN2CCCCC2)cc2cc(C(=O)O)c(=O)oc12`: the activity, negative = inhibition was -36.8% [at 11.4 µM].
Consider `C[C@]1(O)CC[C@H]2[C@H]3CC=C4N5CCN=C5CC[C@@]4(C)[C@H]3CC[C@@]21C`, for which the activity, negative = inhibition was -12.7% [at 11.4 µM].
For `CCn1c(=O)c2c(nc3n2CCS3)n(C)c1=O`, the AC50 entry was “inactive”.
With `CCCCNC(=S)NNC(=O)CCn1nc(C)c(Br)c1C`, the AC50 was 4.47 µM (active).
`CCCCN1CCC(CCC(=O)c2cc(Cl)c(N)cc2OC)CC1`: the AC50 entry was “inactive”.
Regarding `COc1ccccc1CN1CC2(CCN(S(C)(=O)=O)CC2)C1`, the AC50 entry is “inactive”.
`COc1cc(C(=O)Nc2cc(C(F)(F)F)ccc2Cl)cc(OC)c1OC`: the AC50 was 15.8 µM (active).
Take `CCOc1cc(CN2CCN(c3ccc(C(C)=O)cc3)CC2)ccc1OC`: the AC50 entry is “inactive”.
As for `CCOC(=O)c1[nH]c2ccc(Cl)cc2c1-c1ccccc1`, the AC50 result was “inactive”.
Consider `Cc1cc(C)c2cc(CN(Cc3nnnn3Cc3ccc(F)cc3)C3CCCC3)c(=O)[nH]c2c1`, for which the AC50 was 10 µM (active).
For `O=C(/C=C/c1cccc(Cl)c1)Nc1ccncc1`, the AC50 was 0.178 µM (active).
Turning to `CCC/C=C(\CCC)C(NC(=O)C(C)(C)C)c1ccc(C(=O)OC)cc1` (stereo not drawn), the half-maximal activity concentration (AC50) was 10 µM (active).
With `CO[C@@H](NC(N)=O)C(=O)O`, the activity, negative = inhibition is -10.7% [at 11.4 µM].
With `CCOC(=O)Cc1csc(NC(=O)c2c(-c3c(Cl)cccc3Cl)noc2C)n1`, the activity, negative = inhibition was -21.4% [at 2.29 µM].
As for `CCC(c1nnnn1CC1CCCO1)N(CCN1CCOCC1)Cc1cc2cc(C)ccc2[nH]c1=O` (stereo not drawn), the AC50 is 15.8 µM (active).
On the same count and under the same terms, with `c1ccc(Nc2ncncc2-c2ccoc2)cc1` the figure was 2 µM (active).
Take `CCc1ccccc1NC(=O)C(C)n1nc([N+](=O)[O-])c(Br)c1C` (stereo not drawn): the AC50 is 25.1 µM (active).
In the case of `Fc1ccc(CN(C2=NCCN2)c2c(Cl)cccc2Cl)cc1`, the AC50 entry is “inactive”.
Take `COc1cc(Cl)c(CC(=O)c2c[nH]c3ccccc23)cc1OC`: the AC50 was 2.51 µM (active).
In the case of `c1cc(NC2CC2)nc(-c2ccoc2)n1`, the AC50 was 5.01 µM (active).
`CCN[C@@H]1C[C@H](C)S(=O)(=O)c2sc(S(N)(=O)=O)cc21`: the activity, negative = inhibition is -31.7% [at 25.6 µM].
Regarding `CNC(=O)c1ccc(-c2sc3nc(N4CCOCC4)c4c(c3c2N)CC(C)(C)OC4)o1`, the AC50 is 2.82 µM (active).
As for `N[C@@H](Cn1cc(F)c(=O)[nH]c1=O)C(=O)O`, the AC50 entry is “inactive”.
For the molecule `CC(=O)Nc1ccc2c(c1)/C(=C/c1ccc([N+](C)(C)C)cc1)c1ccccc1-2`, the activity, negative = inhibition was -11.9% [at 11.4 µM].
With `Nc1ccc(S(=O)(=O)NCCS(=O)(=O)O)cc1`, the activity, negative = inhibition was -0.993% [at 11.4 µM].
As to `Cc1c2cnccc2c(C)c2c1c1ccccc1n2CCOC(=O)c1ccccc1`, the AC50 is 0.631 µM (active).
As to `CCCN(CCC)CCCNS(=O)(=O)c1cc(Br)cc2c1N(C(C)=O)CC2`, the activity, negative = inhibition was -10.1% [at 11.4 µM].
Turning to `N#Cc1c(NC(=O)CCN2C(=O)c3ccccc3C2=O)oc(-c2ccccc2)c1-c1ccccc1`, the AC50 was 3.98 µM (active).
`CC1(C)CC2(CC(C)(C(=O)CSc3nc4ccccc4s3)OC2=O)C(=O)O1` (stereo not drawn): the AC50 is 10 µM (active).
`COc1ccc(-c2c(C)oc3c(CN4CCN(CCO)CC4)c(O)ccc3c2=O)cc1OC`: the activity, negative = inhibition is -0.572% [at 11.4 µM].
